# Compound activity: PubChem BioAssay, National Center for Advancing Translational Sciences (NCATS)
# DT40 TDP1 CPT: qHTS for Inhibitors of human tyrosyl-DNA phosphodiesterase 1 (TDP1): qHTS in cells in presence of CPT; chicken DT40 Tdp1-/-;hTDP1 cells + 20 nM CPT, ATP luminescence, 48 h; Potency, µM (series often up to 46.2 µM), without a hit: top-dose activity change, negative = growth inhibition, actives largely listed as inhibitors; 12% of 420,000 active; also: nearly all actives have a fitted effect of over 55% in size
#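 Chicken DT40 Tdp1-/- cells stably complemented with human TDP1 were seeded at 400 cells/well in medium containing 20 nM camptothecin, exposed to pin-transferred compounds, and grown at 37 °C for at least 48 hr. Viability was read as ATP luminescence.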
# KB-V1 MDR tox: qHTS assay for MDR1-selective chemotherapeutics: Primary screen using the drug-selected MDR subline cells KB-V1 | KB-V1 MDR cells viability, CellTiter-Glo, 72 h | Potency, µM (series often up to 46.1 µM), most hits filed as cytotoxic | 3.4% of 400,000 active | AID 1347076, 2019; also: nearly all actives have a fitted effect of over 60% in size
#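 KB-V1 MDR subline cells in DMEM (phenol-red free, 10% FBS) exposed to compounds in qHTS concentration series for 72 h at 37 degrees C. Viability read by CellTiter-Glo luminescence; concentration-effect curves fitted after normalization and correction.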
# TDP1 cell noCPT: qHTS for Inhibitors of human tyrosyl-DNA phosphodiesterase 1 (TDP1): qHTS in cells in absence of CPT; AID 686978, 2013; Potency, µM (titrated, usually from 46.2 µM), for inactives: at the highest dose activity change, negative = growth inhibition, most hits filed as inhibitors; 15% of 420,000 active; DT40 Tdp1-/- hTDP1 cells, no CPT, ATP luminescence, 48 h; also: nearly all actives have a fitted effect of over 55% in size
#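 Cells were dispensed at 400 per well, compounds added by pin tool, plates incubated ≥48 hr at 37 °C, then CellTiter-Glo added for 30 min at room temperature before luminescence reading. Line: DT40 Tdp1-/- complemented with hTDP1; camptothecin omitted.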
# KB-3-1 cytotox: qHTS assay for MDR1-selective chemotherapeutics: Primary screen using the parental adenocarcinoma cell KB-3-1; KB-3-1 viability, CellTiter-Glo ATP luminescence, 72 h; Potency, µM (titrated, usually from 46.1 µM), most hits filed as cytotoxic; 1.4% of 400,000 active; AID 1347075, 2019; also: nearly all actives have a fitted effect of over 60% in size
#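 Multi-concentration cytotoxicity screen in KB-3-1 cells grown in DMEM lacking phenol red with 10% FBS. After 72 h at 37 °C with compound, ATP-dependent luminescence was recorded.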
# HT1080NT lethal: qHTS for induction of synthetic lethality in tumor cells producing 2HG: qHTS for the HT-1080-NT fibrosarcoma cell line | HT-1080-NT fibrosarcoma viability, CellTiter-Glo ATP luminescence, 48 h | Potency, µM (top dose mostly 46.1 µM), for the others: top-dose activity, negative = less viability, usual class: cytotoxic | 1.6% of 360,000 active | AID 686970, 2013;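 also: NT is the 2HG producing partner of a matched IDH1 knockdown line; 0% = DMSO-treated cells and -100% = media-only wells without cells; nearly all actives have a fitted effect of over 55% in size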
#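 Luminescent CellTiter-Glo readout after 48 hours of compound exposure at 37 degrees C defined viability of HT-1080-NT cells. Activity was normalized to DMSO wells and cell-free media wells; concentration-response curves were fitted and assigned curve classes.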
# HT1080 IDH1KD tx: qHTS for induction of synthetic lethality in tumor cells producing 2HG: qHTS for the HT-1080-IDH1KD cell line; HT-1080 IDH1 knockdown viability, ATP luminescence, 48 h; Potency, µM (highest dose often 46.1 µM), for inactives: at the top dose activity, negative = toxicity, usual class: cytotoxic; 2% of 360,000 active;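 also: 0% = DMSO wells and -100% = cell-free medium wells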
#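 Using the IDH1-knockdown HT-1080 line run in the same batch and compound series as the NT line, viability after 48 h at 37 °C was determined by CellTiter-Glo luminescence and expressed as % activity.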
# * marks the source's active call; other numbers are inactive results; i = inactive; u = inconclusive; x = no result shown. This is a sample that favours compounds with a hit; in the whole collection about 19% have one here. Calls follow the shape of the dose curve; as a rule, active = well fitted curve in the direction sought with a large enough effect; inconclusive = small, poorly fitted or top-dose-only effect, or another doubt; inactive = no such curve, though single readings can be large; an effect the other way counts as inactive or inconclusive. Unless noted, % is scaled to controls: 0 for no effect and ±100 for the full control effect; potency is read from the fitted curve at half-maximal effect.
SMILES,DT40 TDP1 CPT,KB-V1 MDR tox,TDP1 cell noCPT,KB-3-1 cytotox,HT1080NT lethal,HT1080 IDH1KD tx
CCN(C(=O)CN1CC=C(c2ccccc2)CC1)c1c(N)n(Cc2ccccc2)c(=O)[nH]c1=O,12%,i,-5%,i,-6%,-6%
N#Cc1ccc(CN2CCCC3(CCN(C(=O)Oc4ccccc4)CC3)C2)cc1,-15%,x,-25%,x,x,x
CCc1nn(CC(=O)N2CCN(Cc3ccc4c(c3)OCO4)CC2)c(=O)c2cc3occc3n12,u,18µM*,u,i,-2%,-20%
Oc1cc2c(cc1O)[C@H]1c3ccccc3CN[C@H]1CC2,18µM*,x,18µM*,x,x,x
Cc1cc2c(cc1C)NP(=S)(c1ccccc1)N2,-10%,i,-17%,i,-30%,u
Cc1c(N=Nc2c(O)[nH]c(=S)[nH]c2=O)c(=O)n(-c2ccccc2)n1C,1%,i,8%,i,u,-8%
CCN1CCC(O)(c2ccccc2)C(C(=O)c2ccccc2)C1 (stereo not given),2.6µM*,i,4.1µM*,i,5%,9%
Cn1c(=O)oc2cc(S(=O)(=O)N3CCCc4ccccc43)ccc21,4.1µM*,i,5.8µM*,u,6.5µM*,8.2µM*
CN1C(=O)C[N+]([O-])=C(c2ccccc2)c2cc(Cl)ccc21,18%,i,-16%,i,1%,16%
COc1ccc(-n2nnnc2C(c2ccccc2)N2CCC3(CC2)C(=O)NCN3c2ccccc2)cc1 (stereo not given),u,i,u,u,u,u
Cc1ccc(C)c(CN2CCC(n3nnc4cc(F)ccc43)CC2)c1,u,i,u,i,-6%,-4%
Cc1ccc(-c2nc(S(=O)(=O)c3ccc(C)cc3)c(SCC(=O)Nc3ccc(F)cc3)o2)cc1,16µM*,i,23µM*,i,x,x
C[C@]12CCC3C(C(=O)C[C@H]4C[C@@H](O)CC[C@]34C)C1CCC2=O (stereo not given in full),-3%,i,-16%,i,-4%,12%
Cc1nn(Cc2ccccc2)c(C)c1C(=O)OCC(=O)Nc1cccc(S(N)(=O)=O)c1,11%,i,-5%,i,-5%,-13%
Cn1c(=O)oc2cc(S(=O)(=O)N3CCC(C(=O)N4CCN(c5ccccc5)CC4)CC3)ccc21,u,i,21µM*,u,22%,9%
C=CCn1c(O)c(C(C)=Nc2ccc(N(CC)CC)cc2)c(=O)[nH]c1=O,21µM*,12µM*,9.2µM*,5.8µM*,u,u
CN(N)N=Nc1nc2c([nH]1)c(=O)n(C)c(=O)n2C,1%,i,-2%,i,14%,14%
COC(=O)C12CCc3cc(OC)ccc3C1=CC(=O)C2 (stereo not given),11%,i,u,i,-3%,0%
COc1ccc(NC(=O)CSc2oc(-c3cccs3)nc2S(=O)(=O)c2ccccc2)c(OC)c1,21µM*,i,23µM*,i,x,x
C[N+]1(CC(COCc2ccccc2)OC(=O)Cc2ccccc2)CCOCC1 (stereo not given),-2%,i,-3%,i,-1%,2%
